Values without a mark were called inactive. The rule behind the calls is not given here.
The molecules below were run on HIV-1 nucleocapsid protein NCp7 (binding to TG oligonucleotide) (assay: HIV Nucleocapsid (AID 346;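 note: potency is for inhibitors that block NC binding and lower polarization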)). Conditions: HIV-1 NC / fluorescein-TGTGTGTG probe, fluorescence polarization.
Method in brief: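 Fluorescence polarization binding of 100 nM HIV-1 NC to 10 nM fluorescein-labelled TG4xF oligonucleotide. Buffer was Hepes pH 7.5 with 250mM NaCl, 1uM ZnCl2, TCEP and 2-mercaptoethanol. Compounds were incubated 1 hr at room temperature before the read.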
Potency is the fitted concentration of half-maximal effect.

Row | Structure (SMILES) | Potency
1 | COc1ccccc1CN1CCCC2(CCN(S(=O)(=O)c3ccccc3)CC2)C1 | > 20 µM
2 | O=c1c(CCc2ccccc2)nc2cnc(N3CCOCC3)nc2n1-c1ccccc1 | > 20 µM
3 | CN(C)C(=O)c1ccc(-c2ccc3ncnc(NCc4ccccc4)c3c2)cc1 | > 20 µM
4 | COCCn1c(=O)c(-c2ccc(Cl)cc2)nc2cnc(Oc3cccc(Cl)c3)nc21 | > 20 µM
5 | COc1ncc2nc(CCc3ccccc3)c(=O)n(CCc3ccccc3)c2n1 | > 20 µM
6 | COCCn1c(=O)c(CCc2ccccc2)nc2cnc(OCc3ccccc3)nc21 | > 20 µM
7 | Cc1noc(C)c1C(=O)N1CCC[C@@]2(CCN(C(=O)Nc3cccc(F)c3)C2)C1 | > 20 µM
8 | O=C(c1cccc(F)c1)N1CCC2(CCN(Cc3nccs3)CC2)CC1 | > 20 µM
9 | CN(C)C(=O)c1ccc(-c2cncnc2NCc2cccnc2)cc1 | > 20 µM
10 | COc1ccc(Oc2ncc3nc(-c4cc(F)cc(F)c4)c(=O)n(C[C@H]4CCCO4)c3n2)cc1 | > 20 µM
11 | CN(Cc1ccco1)c1ccnc(-c2cccc(NS(C)(=O)=O)c2)n1 | > 20 µM
12 | c1cncc(-c2ccc3ncnc(NCCN4CCOCC4)c3c2)c1 | > 20 µM
13 | COc1ccc(-n2c(=O)c(C)nc3cnc(N(C)C)nc32)cc1 | > 20 µM
14 | COCC(=O)N1CCC[C@@]2(CCN(Cc3ccccc3OC)C2)C1 | > 20 µM
15 | CNc1ccnc(-c2ccccc2C(F)(F)F)n1 | > 20 µM

From PubChem BioAssay (NCATS)
